Where “and” joins values, the source holds several entries; their conditions need not be identical. Equal values may be shown once. Records with an inconclusive call do not appear. Where a call stands in place of a potency, no number is given. A structure can be active in one record and inactive in another. Calls of active or inactive are those of the source. Calls come from the whole dose curve; as a rule, active = well fitted cell-killing curve with a large enough effect in the repeat runs; inconclusive = weak or mixed curves; inactive = no such curve, though single readings can be large or run the other way.
Test: qHTS assay to identify small molecule antagonists of the peroxisome proliferator-activated receptor delta (PPARd) signaling pathway - cell viability counter screen (AID 743213); note: nearly all actives have a fitted effect of over 50% in size
Conditions: PPARd-bla HEK293H viability, CellTiter-Glo luminescence, 17 h; series mostly up to 62 µM; viability change, negative = cytotoxic: at the top concentration
From the text: U.S. Tox21 Program National Center for Advancing Translational Sciences [NCATS] NIH Chemical Genomics Center [NCGC] U.S. Environmental Protection Agency [EPA] National Institutes of Environmental Health Sciences [NIEHS] National Toxicology Program [NTP] U.S. Food and Drug Administration [FDA] Tox21 Assay Overview: The peroxisome proliferator-activated receptors (PPARs) are lipid-activated transcription factors of the nuclear receptor superfamily with three distinct subtypes namely PPAR alpha, PPAR delta (PPARd) and PPAR gamma. All these subtypes heterodimerizes with Retinoid X receptor (RXR) and have different physiological functions. […] To identify the compounds that inhibit PPAR-delta signaling, GeneBLAzer PPAR delta UAS-bla HEK293H cell line (Invitrogen, Carlsbad, CA, USA) containing a beta-lactamase reporter gene under the control of an Upstream Activator Sequence (UAS) was used to screen the Tox21 compound library. The cytotoxicity of the Tox21 compound library against the PPARd-bla cell line was tested in parallel by measuring the cell viability using CellTiter-Glo assay (Promega, Madison, WI) in the same wells.
Tox21 Assay Protocol Summary: PPARd-bla cells were dispensed at 3000 cells/5uL/well in 1536-well black wall/clear bottom plates using a Multidrop Combi (Thermo Fisher Scientific, Waltham, MA) dispenser. After the assay plates were incubated at 37 C and 5% CO2 for 5 h, 23 nL of compounds dissolved in DMSO, positive controls or DMSO only was transferred to the assay plate by a Pintool station (Kalypsys, San Diego, CA), followed by addition of 1ul L165041 (300 nM, final concentration in the wells). The assay plates were incubated at 37 C for 17 h, and then 1 uL of LiveBLAzerTM B/G FRET substrate was added using a Bioraptr Flying Reagent Dispenser (FRD) workstation (Beckman Coulter, Indianapolis, IN, USA). The assay plates were incubated at room temperature for 2 h and fluorescence intensity was measured by an Envision plate reader (PerkinElmer, Shelton, CT). For cell viability readout that measures cytotoxicity, 3 ul/well of CellTiter-Glo reagent was added into the assay plates using a Bioraptr FRD. After 30 min incubation at room temperature, the luminescence intensity in the plates was measured using a ViewLux plate reader (PerkinElmer).
Potency is the fitted concentration of half-maximal effect.

SMILES | Potency | viability change, negative = cytotoxic
CC(Cl)(Cl)C(=O)O | inactive | –
Nc1ccc(Cl)cc1 | inactive | –
C[C@]12CCC(=O)C=C1CC[C@@H]1[C@@H]2CC[C@]2(C)C(=O)CC[C@@H]12 | inactive | –
CCCCn1cc[n+](C)c1 | inactive | –
CCOP(=S)(OCC)Oc1ccc2c(C)c(Cl)c(=O)oc2c1 | inactive | –
O=P1(N(CCCl)CCCl)NCCCO1 (stereo not given) | inactive | –
CCCCCC[n+]1ccccc1 | 55.5 µM (active) and inactive | –
CCCC[n+]1cccc(C)c1 | inactive | –
O=C(O)CCl | inactive | –
COP(=O)(OC)OC=C(Cl)Cl | inactive | –
CCCCCCCCCCCC(=O)O | inactive | –
O=c1nc(O)n(Cl)c(=O)n1Cl | inactive | –
Cc1cc(-c2ccc(N)c(C)c2)ccc1N | inactive | –
O=C(O)COc1ccc(Cl)cc1Cl | inactive | –
OCCOc1ccccc1 | inactive | –
O=C(O)C(Cl)Cl | inactive | –
O=C(O)c1ccccc1O | inactive | –
CCCC[n+]1ccccc1 | inactive | –
CCCCCCCCCCCCCC[P+](CCCCCC)(CCCCCC)CCCCCC | 15.6 µM (active) and 3.92 µM (active) | –
Oc1cccc2cccnc12 | 521 nM (active) and 155 nM (active) | –

SMILES | Potency | viability change, negative = cytotoxic
Oc1ccccc1-c1ccccc1 | inactive | –
CCNc1nc(Cl)nc(NCC)n1 | inactive | –
C=CCOC(Cn1ccnc1)c1ccc(Cl)cc1Cl (stereo not given) | – | 3.67% (inactive)
COc1ccc(N)cc1 | inactive | –
O=[N+]([O-])O | inactive | –
CNC | inactive | –
O=C(O)CC(O)(CC(=O)O)C(=O)O | inactive | –
CCCCn1cc[n+](C)c1C | inactive | –
CCC[N+]1(C)CCCCC1 | inactive | –
CCCC[n+]1ccc(C)cc1 | inactive and 43.4 µM (active) | –
O=C(O)C(Cl)(Cl)Cl | inactive | –
Nc1ccccc1 | inactive | –
CCCCCCCCCCCCOS(=O)(=O)O | 38.9 µM (active) and inactive | –
CCn1cc[n+](C)c1C | inactive | –
CCCCCCCCCCn1cc[n+](C)c1 | 22.1 µM (active) | –
COc1ccccc1N | inactive | –
CCCC[N+]1(C)CCCCC1 | – | 10.5% (inactive)
CC(=O)[O][Hg][c]1ccccc1 | 1.53 µM (active) and 1.1 µM (active) and 1.68 µM (active) | –
Cc1cc(Cl)ccc1N | inactive | –
CN(C)[C@@H]1C(=O)C(C(N)=O)=C(O)[C@@]2(O)C(=O)C3=C(O)c4c(O)cccc4[C@@](C)(O)[C@H]3[C@H](O)[C@@H]12 | inactive | –
